This passage reports outcome and AC50 results from PubChem BioAssay (EPA / NIEHS).

One may read the AC50 as the midpoint of the concentration-response curve, whichever way the signal moves.

Active and inactive are the calls of the source. How the source made its calls: active means hit-call score of the fitted dose curve at least 0.9, where 1 is the maximum; inactive means score below 0.9.

The nature of the assay: APR_HepG2_MitoticArrest_1hr: Apredica 1-hour HepG2 Assay for Mitotic Arrest (AID 2282672). As to conditions: high-content imaging, actives raise or lower the signal. The method, then:
APR_HepG2_1hr is a cell-based, multiplexed-readout assay that uses HepG2, a human liver cell line, with measurements taken at 1 hour after chemical dosing in a 384-well plate.APR_HepG2_MitoticArrest_1hr is one of 10 assay component(s) measured or calculated from the APR_HepG2_1hr assay. It is designed to make measurements of cell phenotype, a form of morphology reporter, as detected with fluorescence intensity signals by HCS Fluorescent Imaging technology.Data from the assay component APR_HepG2_MitoticArrest_1hr was analyzed into 1 assay endpoint. This assay endpoint, APR_HepG2_MitoticArrest_1hr, was analyzed with bidirectional fitting relative to DMSO as the negative control and baseline of activity. Using a type of morphology reporter, measures of protein for gain or loss-of-signal activity can be used to understand the signaling at the pathway-level as they relate to the gene . Furthermore, this assay endpoint can be referred to as a primary readout, because this assay has produced multiple assay endpoints where this one serves a signaling function. To generalize the intended target to other relatable targets, this assay endpoint is annotated to the cell cycle intended target family, where the subfamily is arrest.
Cells were treated with dimethyl sulfoxide (DMSO) as a solvent control at a final concentration of 0.5% v/v or with compounds in DMSO with a resulting final DMSO concentration of 0.5% v/v. Compound treatment was done at concentrations of 0.39, 0.78, 1.56, 3.12, 6.24, 12.5, 25, 50, 100, and 200 uM in duplicate on each plate. Cells were treated with compounds for 1, 24, or 72 hr. Carbonyl […] m-chloro-phenylhydrazone (CCCP) and taxol were used as positive controls for mitochondrial function and cytoskeletal stability, respectively; DMSO served as the negative control for this experiment. Cells were fixed by the direct addition of 50 uL formaldehyde in Hank's Balanced Salt Solution (HBSS) to a final concentration of 3.7%. After incubation in the fixation medium for 30 min at room temperature (293-298 K), cells were rinsed twice with HBSS and treated with cell permeabilization buffer (16 uL of 0.5% Triton X-100) for 10 min at room temperature (293-298 K) before labeling. For mitochondrial membrane potential and mitochondrial measurements, pre-fixed cells were incubated with 50 uL of MitoTracker Red CMXRos (Invitrogen) at a concentration of 250 nM for 30 min before fixation. In the remaining cases, post-fixed cells were labeled by incubation with a multiplexed mixture of primary antibodies in HBSS for 60 min at room temperature (293-298 K) to detect immunoreactivity of c-Jun (1:500), phospho-histone H3 (1:100), phospho-histone H2A.x (1:200), p53 (1:400), alpha-tubulin (1:200) and Hoechst 33342 (2 ug/mL). Cells were labeled for multiplexed imaging on two separate plates: a) Hoechst 33342, MitoTracker Red, phospho-histone H3, and alpha-tubulin, and b) Hoechst 33342, phospho-histone H2A.x, and c-Jun. A final rinse with HBSS (50 uL) was performed before analysis. The primary and secondary antibodies for the proteins were phospho-histone H3 (rabbit anti-phospho-histone H3 and FITC-donkey anti-rabbit IgG), phospho-histone H2A.x (mouse anti-phospho-histone H2A.x and FITC-donkey anti-mouse IgG), c-Jun (rabbit anti-phospho-c-Jun and Cy3-donkey anti-rabbit IgG), p53 (sheep anti-p53 and Cy5-donkey anti-sheep IgG), alpha-tubulin (mouse anti-alpha-tubulin and Cy5-donkey anti-mouse IgG). These antibodies are available as the CellCiphr HepG2 assay kit (Millipore).Digital images of each well were captured using a Cellomics ArrayScan VTI (Thermo Scientific Cellomics) (0.8 NA objective, 0.63x optical coupler, and XF-93 filter set) at 20x magnification. The images were acquired using the autofocus feature of the ArrayScan instrument, which entails the following steps. First, the camera focuses on channel 1 (Hoechst 33342), where nuclei are identified. Second, a Z offset of 1 um is used for capturing mitochondria (MitoTracker Red). […]
As to `O=[N+]([O-])c1c(Cl)c(Cl)c(Cl)c(Cl)c1Cl`, the compound was called inactive.

On to `CN1CSC(=S)N(C)C1`, for which the compound was classed as inactive. On the same count and under the same terms, to `CCS(=O)(=O)c1cccnc1S(=O)(=O)NC(=O)Nc1nc(OC)cc(OC)n1` belongs “inactive”; to `COC(=O)c1ccccc1S(=O)(=O)NC(=O)N(C)c1nc(C)nc(OC)n1`, “inactive”; to `CC(C)OC(=O)Nc1cccc(Cl)c1`, “inactive”. On the same count and under the same terms, to `O=C(O)C(F)(F)C(F)(F)C(F)(F)C(F)(F)C(F)(F)C(F)(F)C(F)(F)F` belongs “inactive”. `O=C(Nc1ccccc1)Nc1cnns1`: the call was inactive. Same read-out and setting: the same measure for `CC1(c2ccc(Oc3ccccc3)cc2)OC(=O)N(Nc2ccccc2)C1=O` (stereo not given): “inactive”; for `CCc1ccc(C(=O)NN(C(=O)c2cc(C)cc(C)c2)C(C)(C)C)cc1`: “inactive”; for `COP(=S)(OC)Oc1ccc(SC)c(C)c1`: “inactive”. Still for that read-out and setting: the same measure for `Clc1ccccc1-c1nnc(-c2ccccc2Cl)nn1`: “inactive”.

Consider `Oc1ccc(Cl)cc1Cc1ccccc1`, for which the outcome was inactive. As to `COc1nn(CSP(=S)(OC)OC)c(=O)s1`, the outcome was inactive. On to `CNC(=O)Oc1ccccc1OC(C)C`, for which the result was inactive. As for `CCC(C)Nc1c([N+](=O)[O-])cc(C(C)(C)C)cc1[N+](=O)[O-]` (stereo not given), the call was inactive. The same measure, in the same setting: to `COC(=O)c1ccccc1S(=O)(=O)NC(=O)Nc1nc(C)nc(OC)n1` belongs “inactive”; to `COc1cc(OC)nc(NC(=O)NS(=O)(=O)c2cc(NC=O)ccc2C(=O)N(C)C)n1`, “inactive”; to `CNC(=O)Oc1cccc(N=CN(C)C)c1`, “inactive”. Same read-out and setting: to `COP(=S)(OC)Oc1ccc([N+](=O)[O-])cc1` belongs “inactive”; to `CC(C)(C)C(O)C(Oc1ccc(Cl)cc1)n1cncn1` (stereo not given), “inactive”. Still for that read-out and setting: the same measure for `O=C(O)COc1ccc(Cl)cc1Cl`: “inactive”; for `CCC(C)(C)C(=O)OC1=C(c2ccc(Cl)cc2Cl)C(=O)OC12CCCCC2`: “inactive”. For `O=[N+]([O-])/N=C1\NCCN1Cc1ccc(Cl)nc1`, the compound was classed as inactive. Regarding `OCCOc1ccccc1`, the call was inactive.

Turning to `COP(=O)(OC)OC=C(Cl)Cl`, the result was inactive.

Take `O=S1OCC2C(CO1)C1(Cl)C(Cl)=C(Cl)C2(Cl)C1(Cl)Cl` (stereo not given): the call was inactive.

With `C#CCN1C(=O)COc2cc(F)c(N3C(=O)C4=C(CCCC4)C3=O)cc21`, the compound was called inactive. In the case of `CC(C)N(C(=O)COc1nnc(C(F)(F)F)s1)c1ccc(F)cc1`, the outcome was inactive.

On to `O=S(=O)(O)C(F)(F)C(F)(F)C(F)(F)C(F)(F)C(F)(F)C(F)(F)C(F)(F)C(F)(F)F`, for which the compound was called inactive. For the compound `O=C(O)CCCOc1ccc(Cl)cc1Cl`, the compound was classed as inactive. Regarding `CCOc1nc(NC)nc(NC(=O)NS(=O)(=O)c2ccccc2C(=O)OC)n1`, the outcome was inactive. Regarding `CC[C@H](C)[C@H]1O[C@]2(C=C[C@@H]1C)C[C@@H]1C[C@@H](C/C=C(\C)[C@@H](O[C@H]3C[C@H](OC)[C@@H](O[C@H]4C[C@H](OC)[C@@H](O)[C@H](C)O4)[C@H](C)O3)[C@@H](C)/C=C/C=C3\CO[C@@H]4[C@H](O)C(C)=C[C@@H](C(=O)O1)[C@]34O)O2` (tested in a mixture with another compound), the AC50 is 12.6 µM (active). Take `Cc1cc(C)nc(NC(=O)NS(=O)(=O)c2ccccc2C(=O)OC2COC2)n1`: the outcome was inactive. Still for that read-out and setting: to `CC(C)(C)C(O)/C(=C\c1ccc(Cl)cc1Cl)n1cncn1` (stereo not given) belongs “inactive”; to `CNC(=O)CSP(=S)(OC)OC`, “inactive”. In the case of `Oc1cc(Cl)ccc1Oc1ccc(Cl)cc1Cl`, the result was inactive.

Take `CCCN(CCC)c1c([N+](=O)[O-])cc(C(F)(F)F)cc1[N+](=O)[O-]`: the compound was classed as inactive. Take `CCN(CC)C(=O)SCc1ccc(Cl)cc1`: the compound was classed as inactive. On to `C[C@H]1[C@H](c2ccc(Cl)cc2)SC(=O)N1C(=O)NC1CCCCC1`, for which the outcome was inactive. Same read-out and setting: to `CC1(C)C(C=C(Cl)Cl)C1C(=O)OC(C#N)c1ccc(F)c(Oc2ccccc2)c1` (stereo not given) belongs “inactive”.
